Laboratory results as given in publication PMC5540273 (PLoS ONE, 2017).

Columns and labels:
Conditions in all cases: concentration: 1 μM, replicates: in singlicate; n = 1
[1] = test system: CDKL5
[2] = test system: CHEK1
[3] = test system: CHEK2
[4] = test system: CIT
[5] = test system: CLK1
[6] = test system: CLK2
[7] = test system: CLK3
[8] = test system: CLK4
[9] = test system: CSF1R-autoinhibited
[10] = test system: CSF1R
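Also: KINOMEscan kinase panel screen.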

Structure (SMILES) | %Inh [1] [%] | %Inh [2] [%] | %Inh [3] [%] | %Inh [4] [%] | %Inh [5] [%] | %Inh [6] [%] | %Inh [7] [%] | %Inh [8] [%] | %Inh [9] [%] | %Inh [10] [%]
CNc1cc(-c2ccc3c(N)n[nH]c3c2)nc(N)n1 [GSK2224810] | 0 | 0 | 84 | 9 | 90.2 | 80 | 18 | 89 | 5 | 3
CC(=O)c1cccc(NC(=O)NC2CCN(c3ccnc(Nc4ccc(F)cc4)n3)C2)c1 (centres unmarked) [GSK1379710] | 0 | 10 | 33 | 29 | 24 | 3 | 14 | 0 | 33 | 18
COc1ccc(Nc2nccc(N3CCC(NC(=O)C(C)c4ccc(Cl)cc4)CC3)n2)cc1 (centres unmarked) [GSK1379812] | 100 | 0 | 0 | 9 | 13 | 11 | 0 | 9 | 0 | 0
CS(=O)(=O)CCNCc1nc(-c2ccc3ncnc(Nc4ccc(OCc5ccccc5)c(Cl)c4)c3c2)cs1.Cl [GW582764] | 0 | 100 | 30 | 38 | 22 | 0 | 0 | 6 | 48 | 3
Fc1ccc(-c2nc3n(c2-c2ccncc2)CCS3)cc1 [GI98581] | 0 | 0 | 0 | 92.9 | 28 | 0 | 0 | 9 | 0 | 0
Cc1ccc(NC(=O)Nc2ccccc2F)cc1-c1ccc(C(=O)Nc2ccncc2)cc1 [GSK1398477] | 18 | 5 | 0 | 89 | 16 | 0 | 3 | 40 | 0 | 85
NS(=O)(=O)c1cccc(N/C=C2\C(=O)Nc3ccc(S(=O)(=O)Cc4c(Cl)cccc4Cl)cc32)c1 [GSK398099] | 0 | 6 | 0 | 22 | 43 | 33 | 4 | 0 | 0 | 3
COc1cccc(C2=C(Nc3cc(Cl)c(O)c(Cl)c3)C(=O)NC2=O)c1 [SB-390767] | 0 | 100 | 0 | 7 | 46 | 0 | 14 | 15 | 0 | 0
FC(F)(F)c1ccccc1-c1cc(-c2c[nH]nc2-c2ccccn2)ccn1 [GW679396] | 0 | 99.9 | 0 | 41 | 8 | 1 | 0 | 21 | 0 | 0
COc1ccc(CSc2nnc(-c3ccc4c(c3)CCO4)o2)cc1 | 0 | 0 | 0 | 0 | 64 | 28 | 0 | 81 | 10 | 0
CSc1ccc(-c2nc3n(c2-c2ccncc2)CCC3)cc1 [SKF-105561] | 6 | 0 | 0 | 11 | 5 | 0 | 13 | 3 | 3 | 40
CCn1c(-c2c(N)noc2C)nc2cnccc21 [SB-737856] | 0 | 0 | 0 | 22 | 26 | 0 | 0 | 13 | 0 | 14
COc1ccc(Nc2nccc(N3CCC(NC(=O)c4cc5ccccc5s4)C3)n2)cc1 (centres unmarked) [GSK1379738] | 0 | 100 | 0 | 0 | 24 | 7 | 4 | 0 | 0 | 19
CNc1nc(-c2ccc3c(N)n[nH]c3c2)cc(N2C[C@@H](C(=O)Nc3ccccc3)CC[C@H]2C)n1 [GSK2298859] | 1 | 0 | 11 | 89 | 33 | 68 | 6 | 43 | 0 | 2
CNC(=O)c1ccc(C)c(-n2c(C)cc(OCc3ccc(F)cc3F)c(Br)c2=O)c1 | 0 | 0 | 0 | 0 | 11 | 0 | 0 | 0 | 0 | 0
CC(C)c1ccc(O)cc1Nc1ccnc2ccc(C(F)(F)F)cc12 [GW482059] | 0 | 14 | 0 | 25 | 14 | 4 | 0 | 32 | 0 | 0
Cn1cncc1C(=O)NC1CCN(c2ccnc(Nc3ccc(F)cc3)n2)C1 (centres unmarked) [GSK1379717] | 0 | 0 | 0 | 0 | 23 | 0 | 0 | 0 | 0 | 6
O=c1cc(N2CCOCC2)nc2n(Cc3cccc(Cl)c3Cl)c3ccccc3n12 [GSK2299009] | 7 | 3 | 0 | 21 | 27 | 2 | 1 | 8 | 0 | 28
Cl.Cl.Cl.N#Cc1ccc(CCNc2nccc(-c3cccc(CN4CCNCC4)c3)n2)cc1 [GSK2137462] | 0 | 0 | 0 | 82 | 17 | 23 | 0 | 15 | 0 | 8
CC[C@@H]1CO[C@H](C(=O)Nc2ccccc2)CN1c1cc(-c2ccc3c(N)n[nH]c3c2)nc(NC)n1 [GSK2376236] | 0 | 2 | 29 | 98.5 | 37 | 0 | 7 | 0 | 0 | 12
